Measurements: PubChem BioAssay (NCI)
This is part of a sample that, as a whole, favours compounds with a hit. Of some 79,000 tested, about 15% had one in any assay. Values without a mark were called inactive. No stated cut-off is given here; in the data, active means growth inhibition above about 70%; inactive means the rest.

Assay: NCI Yeast Anticancer Drug Screen. Data for the sgs1 mgt1 strain (AID 161);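 further: 0% = growth of cultures given vehicle only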
Conditions: S. cerevisiae sgs1 mgt1 strain, at 50.0 µM, active compounds read high
Experimental: Growth inhibition of yeast strains with defined genetic alterations is measured as a screen for potential anti-cancer activity. Selected strains with alterations in DNA damage repair or cell cycle control were exposed to compounds and growth inhibition was measured relative to vehicle treated controls. The strain used in this assay is sgs1 mgt1

In order of falling growth inhibition:
1. NCCCc1ccc2c(c1)OCO2  36%
2. CC(=O)OCC1OC(OC(C)=O)C(N(C)C(C)=O)C(OC(C)=O)C1OC(C)=O (stereo not given)  26.8%
3. CCOC(=O)Nc1cc2c(c(N)n1)N=C(c1ccc(OC)cc1)CN2  24.5%
4. Cc1ccc(NC(=O)Oc2ccc(C#N)cc2)cc1Cl  21.1%
5. O=C1c2cc3c(cc2C(=O)c2[nH]ncc21)OCO3  16.7%
6. O=c1oc2c(Cl)cc(Cl)cc2cc1-c1nc2ccccc2[nH]1  15.6%
7. O=S(=O)(N/N=C(/CC/C(=N\NS(=O)(=O)c1ccccc1)c1ccccc1)c1ccccc1)c1ccccc1  11.7%
8. COc1c2ccoc2c(OC)c2oc(=O)ccc12  11.7%
9. Nc1ccc(S(=O)(=O)Nc2cnc3c(Cl)cccc3n2)cc1  10.9%
10. CC(C)(Oc1ccc2c(=O)cc(-c3ccccc3)oc2c1)C(=O)Nc1c(Cl)cccc1Cl  10.2%
11. O=C(N=Nc1c(O)[nH]c2ccccc12)C(=O)N=Nc1c(O)[nH]c2ccccc12  9.5%
12. CNNCCCC(=O)NC(C)C  9.25%
13. O=C1C=CC(=Nc2ccc3c(c2)C(=O)c2cc(F)ccc2-3)O1  9.2%
14. CCC(C(C)=O)C(C)C (stereo not given)  8.6%
15. COc1ccc(CC(CN)P(=O)(O)O)cc1 (stereo not given)  8.5%
16. OCc1c(CO)c(-c2ccc(Cl)cc2)n2c1CCC2  8.4%
17. O=c1c2ccccc2nc(-c2ccccc2)n1-c1cc(C(F)(F)F)cc(C(F)(F)F)c1  7.85%
18. Clc1ccc(-c2oc(-c3ccc(Cl)cc3)c3ccccc23)cc1  4.75%
19. CCC(C)(C)N  4.25%
20. O=C1c2ccccc2C(=O)C1(O)c1c[nH]c2ccccc12  4.25%
21. O=C1CCC(=O)N1Cc1ccccc1N=[N+]([O-])c1ccccc1CN1C(=O)CCC1=O  1.75%
22. CN(C)C(=NN)N(C)C  1.55%
23. O=C1CC(c2ccccc2)C(c2ccccc2)C1C(=O)OC1CCCCC1 (stereo not given)  0.65%
24. COc1ccc(C2COc3c(ccc(OC)c3OC)C2=O)cc1OC (stereo not given)  -1.2%
25. CCCCCCCCCCNCC(=O)O  -1.65%
26. CC(C)=C1C2C=CC1C(CO)C2CO (stereo not given)  -3.95%
27. O=C(O)C1C(C(=O)O)C2C3C4C1C1C2C3C41 (stereo not given)  -4.2%
28. O=C(SCSC(=O)c1ccccc1)c1ccccc1  -4.75%
29. C/C(=N\O)c1ccc2[nH]c(C)cc(=O)c2c1  -5.45%
30. CN(C=O)c1ccc(C(=O)O)cc1  -6.25%
31. Nc1cccc(CC(N)C(=O)O)c1 (stereo not given)  -8.7%
32. CCOC(=O)/C(=C/c1ccc(C#N)cc1)N(CC)CC  -9%
33. O=C(N/N=C\c1cc(=O)[nH]c(=O)[nH]1)c1ccccc1  -11.5%
34. CC1=C(O)c2cc3c(cc2C(=O)C1=O)OCO3  -15%
35. O=C(O)c1[nH]c(=O)[nH]c(=O)c1CN1CCCCC1  -15.1%
36. O=c1cnc2c(ccc3ccccc32)[nH]1  -16.1%
37. Cc1c(-c2ccccc2)n[nH]c1-c1[nH]nc(-c2ccccc2)c1C  -24.2%
38. COc1c(-c2ccc(F)cc2)oc2c(CC(=O)O)cccc2c1=O  -27.1%
39. CC(=O)Nc1ccc(C(=O)NN2C(=O)C(Cl)/C2=C/c2ccco2)cc1 (stereo not given)  -28.8%
40. C=CCNC(=S)/N=C/C(C(=O)Nc1ccccc1)=C(/C)O  -41.2%
